Active and inactive are the calls of the source.
How the values were obtained:
[1] = anti-His antibody binders, primary screen, artefact control for SMM control protein annotation, biochemical, small-molecule microarray, 635 nm fluorescence (AID 1128); conditions: anti-His Alexa647 antibody binding, higher = more signal;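 further: score merges feature fluorescence with signal-to-noise for each printed compound spot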
[2] = system: Human papillomavirus type 1a E7 protein (residues 1-88); test: HPV1a E7 small-molecule binders, primary screen, biochemical, small-molecule microarray, residues 1-88, 635 nm (AID 1129); conditions: small-molecule microarray binding, fluorescence 635 nm; higher = more signal
[3] = target: Focal adhesion kinase 1 (Homo sapiens) (UniProt Q05397); test: small-molecule microarray binders of FAK, primary screen, biochemical, 635/667 nm fluorescence, BSA, DTT (AID 1130); conditions: PTK2 binding, 635 nm fluorescence, higher = more signal;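 further: composite of spot emission at 667 nm and signal to noise over triplicate slides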
Chain of Focal adhesion kinase 1 (Homo sapiens) (Q05397 whole entry, looked up): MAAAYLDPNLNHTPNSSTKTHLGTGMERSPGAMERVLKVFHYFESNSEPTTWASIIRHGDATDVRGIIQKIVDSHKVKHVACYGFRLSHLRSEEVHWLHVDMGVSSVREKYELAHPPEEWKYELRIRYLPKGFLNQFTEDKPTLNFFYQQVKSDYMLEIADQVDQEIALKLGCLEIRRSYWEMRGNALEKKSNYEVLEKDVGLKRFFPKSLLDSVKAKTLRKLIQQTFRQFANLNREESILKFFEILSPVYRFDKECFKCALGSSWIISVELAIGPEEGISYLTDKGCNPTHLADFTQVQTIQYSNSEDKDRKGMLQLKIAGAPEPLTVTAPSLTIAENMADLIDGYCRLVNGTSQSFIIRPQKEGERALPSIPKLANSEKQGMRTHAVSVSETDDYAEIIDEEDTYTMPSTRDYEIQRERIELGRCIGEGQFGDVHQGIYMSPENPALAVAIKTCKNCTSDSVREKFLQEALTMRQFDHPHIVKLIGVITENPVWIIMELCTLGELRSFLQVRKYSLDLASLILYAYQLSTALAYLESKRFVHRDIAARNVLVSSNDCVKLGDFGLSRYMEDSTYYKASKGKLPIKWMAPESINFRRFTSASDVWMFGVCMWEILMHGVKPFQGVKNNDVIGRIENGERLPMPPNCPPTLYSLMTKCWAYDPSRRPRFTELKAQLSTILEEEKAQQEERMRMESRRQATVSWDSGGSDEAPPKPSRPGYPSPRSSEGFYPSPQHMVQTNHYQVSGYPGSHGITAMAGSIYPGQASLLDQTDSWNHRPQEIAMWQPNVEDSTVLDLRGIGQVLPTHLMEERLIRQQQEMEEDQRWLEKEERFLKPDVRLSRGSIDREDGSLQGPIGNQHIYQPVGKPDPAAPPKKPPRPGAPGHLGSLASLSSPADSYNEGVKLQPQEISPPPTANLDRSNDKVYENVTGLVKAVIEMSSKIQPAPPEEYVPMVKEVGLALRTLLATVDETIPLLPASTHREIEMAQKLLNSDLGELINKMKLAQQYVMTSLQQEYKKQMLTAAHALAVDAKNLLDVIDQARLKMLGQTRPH

[4] = system: Fibrinogen (Alexa647-labelled); test: fibrinogen binders on compound microarrays, profiling panel, artefact control for SMM control-protein annotation, biochemical, small-molecule microarray, 635/667 nm fluorescence (AID 1131); conditions: fibrinogen-A647 binding fluorescence, higher = more signal;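 further: z-score merges 667 nm fluorescence with per-spot signal-to-noise over triplicate slides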
[5] = target: Follistatin (Homo sapiens) (UniProt P19883); test: follistatin binders on small-molecule microarrays, primary screen, biochemical, small-molecule microarray, 635/667 nm fluorescence (AID 1132); conditions: FST binding, 635 nm fluorescence, higher = more signal
Chain of Follistatin (Homo sapiens) (P19883 whole entry, looked up): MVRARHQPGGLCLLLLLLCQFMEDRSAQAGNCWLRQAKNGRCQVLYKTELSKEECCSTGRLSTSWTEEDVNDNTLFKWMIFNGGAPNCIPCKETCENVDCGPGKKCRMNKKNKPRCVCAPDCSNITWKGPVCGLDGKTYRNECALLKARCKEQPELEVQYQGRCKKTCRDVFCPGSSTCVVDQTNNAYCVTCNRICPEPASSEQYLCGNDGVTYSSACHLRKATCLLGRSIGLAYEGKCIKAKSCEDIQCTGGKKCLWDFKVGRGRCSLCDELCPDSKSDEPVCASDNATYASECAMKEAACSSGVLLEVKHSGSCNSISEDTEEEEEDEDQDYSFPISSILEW

[6] = target: Fibroblast growth factor 2 (Homo sapiens) (UniProt P09038); test: FGF2 binders on small-molecule microarrays, primary screen, biochemical, small-molecule microarray, 635/667 nm fluorescence (AID 1133); conditions: small-molecule microarray binding, FGF2, fluorescence 635/667; higher = more signal
Chain of Fibroblast growth factor 2 (Homo sapiens) (P09038 whole entry, looked up): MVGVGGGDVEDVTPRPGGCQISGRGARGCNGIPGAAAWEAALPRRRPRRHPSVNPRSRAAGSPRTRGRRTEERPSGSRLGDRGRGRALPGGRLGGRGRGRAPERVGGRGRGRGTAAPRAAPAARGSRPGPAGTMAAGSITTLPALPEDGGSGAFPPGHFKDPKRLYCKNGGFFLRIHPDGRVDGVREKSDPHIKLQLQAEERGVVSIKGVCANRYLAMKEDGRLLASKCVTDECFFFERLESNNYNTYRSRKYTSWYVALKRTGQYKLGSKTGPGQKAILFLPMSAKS

[7] = mitochondrial membrane potential change in A549 cells, profiling panel, cell-based, JC-1 fluorescence, basal, 24 h, 100 nL (AID 1138); conditions: higher = more signal;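 further: A549 lung adenocarcinoma cells under basal conditions with no added stimulus; test concentration not given here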
Lefty1 = Lefty1 binders on small-molecule microarrays, primary screen, biochemical, small-molecule microarray, 635/667 nm fluorescence (AID 1139); conditions: small-molecule microarray binding, fluorescence 635/667; higher = more signal
[8] = system: wheat germ agglutinin (Triticum aestivum), Alexa647-labelled; test: wheat germ agglutinin binders on compound microarrays, profiling panel, artefact control for SMM control-protein annotation, biochemical, small-molecule microarray, 635/667 nm fluorescence (AID 1140); conditions: WGA-A647 binding, 635 nm fluorescence, higher = more signal;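 further: score merges 667 nm feature emission with signal to noise over triplicate slides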
[9] = target: Luciferin 4-monooxygenase (Photinus pyralis) (UniProt P08659); test: firefly luciferase enzyme inhibitors, primary screen, biochemical, luminescence, purified enzyme, 2006 set (AID 1141); conditions: SteadyGlo luminescence, 30 min, higher = more signal, called active from +8 up or from −8 down;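 further: cell-free assay with purified firefly luciferase at 100 ng per well in PBS; test concentration not given here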
Chain of Luciferin 4-monooxygenase (Photinus pyralis) (P08659 whole entry, looked up): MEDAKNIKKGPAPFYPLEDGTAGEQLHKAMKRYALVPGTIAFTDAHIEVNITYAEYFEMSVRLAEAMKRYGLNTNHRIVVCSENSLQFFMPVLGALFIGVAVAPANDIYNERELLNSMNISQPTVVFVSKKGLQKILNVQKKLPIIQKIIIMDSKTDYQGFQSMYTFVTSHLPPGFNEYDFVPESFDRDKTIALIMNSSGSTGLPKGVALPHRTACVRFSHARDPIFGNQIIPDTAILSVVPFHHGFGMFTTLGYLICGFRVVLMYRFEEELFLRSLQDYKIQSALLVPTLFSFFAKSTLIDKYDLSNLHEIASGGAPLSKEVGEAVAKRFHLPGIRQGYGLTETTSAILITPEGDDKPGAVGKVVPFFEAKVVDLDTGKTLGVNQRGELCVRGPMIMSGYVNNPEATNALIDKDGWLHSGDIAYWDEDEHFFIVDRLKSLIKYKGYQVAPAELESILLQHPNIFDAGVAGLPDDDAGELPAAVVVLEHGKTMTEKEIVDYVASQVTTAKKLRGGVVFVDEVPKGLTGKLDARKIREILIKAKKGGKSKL

Row | Structure (SMILES) | composite z-score [1] | composite z-score [2] | composite z-score [3] | composite z-score [4] | composite z-score [5] | composite z-score [6] | z-score [7] | composite z-score (Lefty1) | composite z-score [8] | z-score [9]
1 | CC(C)c1ccc(NN2C(C(O)c3cc(C(F)(F)F)cc(C(F)(F)F)c3)C=CC3C(=O)N(c4ccccc4)C(=O)C32)cc1 (stereo not given) | 0.444 | 1.22 | 0.579 | 0.975 | -0.105 | -0.313 | -0.731 | -0.842 | 1.13 | 0.0708 (inactive)
2 | C=CCNC(=O)[C@@H]1[C@H]2C(=O)O[C@H](c3ccccc3)[C@H](c3ccccc3)N2[C@H](c2ccccc2OCCO)[C@@]12C(=O)N(C(=O)OCCOC)c1ccc(C#CCNC(N)=O)cc12 | 1.56 | 1.14 | 0.322 | 0.887 | 0.864 | 0.658 | -0.206 | 0.857 | 0.916 | -0.63 (inactive)
3 | COCCn1c(C(=O)N2CCCC2)cc2c1C[C@H]1CN(C(=O)c3ccccc3)[C@@](Cc3ccc(F)cc3)(C(=O)OC)[C@@H]21 | 0.346 | 1.27 | 1.61 | 1.02 | 0.35 | -0.703 | -0.328 | 0.108 | 0.845 | 3.4 (inactive)
4 | COc1cc2c(cc1O)C=[N+](Cc1cccc(OC(F)(F)F)c1)CC2 | -0.131 | -0.566 | 0.185 | -0.636 | 0.318 | -0.0744 | 2 | -0.285 | 1.01 | -0.847 (inactive)
5 | C[C@]1(C(=O)NC2CC2)c2ccccc2C(=O)N(Cc2cc(C(F)(F)F)cc(C(F)(F)F)c2)[C@H]1c1ccc(CO)cc1 | 1.86 | 1.11 | -0.0326 | 0.657 | 1.31 | 0.998 | 1.73 | 0.539 | 0.772 | -1.07 (inactive)
6 | C=CCN(Cc1ccccc1)C(=O)C(c1cccs1)N(CCOCCO)C(=O)/C=C\C(=O)O (stereo not given) | -0.187 | -0.92 | -0.374 | -2.2 | -2.64 | -2.43 | 0.316 | -2.47 | -0.47 | -3.93 (inactive)
7 | O=C1O[C@H](c2ccccc2)[C@H](c2ccccc2)N2[C@H]1[C@@H](C(=O)NC[C@H](O)c1ccccc1)[C@]1(C(=O)Nc3ccccc31)[C@H]2c1ccc(OCCO)cc1 | 1.77 | 1.2 | 1.06 | 0.743 | 0.992 | 0.655 | -0.253 | 0.0702 | 0.864 | -0.609 (inactive)
8 | O=C(NCc1ccccc1)[C@@]1(Cc2ccccc2)N=C(c2ccc(OCCCO)cc2)O[C@H]1c1ccccc1 | 1.47 | 1.22 | 0.45 | 0.866 | 0.368 | -0.352 | 0.164 | -0.872 | 1.05 | 0.712 (inactive)
9 | CC1CC/C=C\[C@H]2OC34C=CCN(c5ccc(Cl)cc5)C(=O)[C@H]3N(CCO)C(=O)[C@]4(C)C2C(=O)O1 (stereo not given in full) | 3.56 | -0.0955 | 1.67 | -1.84 | -0.338 | -0.492 | -0.259 | -0.49 | 0.811 | 0.259 (inactive)
10 | CCOC(=O)C[C@H]1[C@H](OC(=O)Cc2ccc3c(c2)OCO3)[C@@H](NC(=O)c2ccc3ccccc3c2)c2cc(OCCCO)ccc2N1C(=O)c1ccccc1 | 0.638 | 0.878 | 0.675 | 0.823 | 0.375 | 0.111 | 1.84 | 0.593 | 0.271 | -1.05 (inactive)
11 | O=C1C[C@]2(c3ccc([N+](=O)[O-])cc3)C(=O)N(CCN3CCOCC3)c3cc(CO)ccc3[C@H]2N1C1CCCCC1 | -0.106 | -1.24 | -0.617 | 0.975 | -0.414 | 0.189 | 0.631 | -0.599 | 0.409 | -0.648 (inactive)
12 | O=C1OCCC/C=C\[C@H]2OC34C=CCN(c5ccc6ccccc6c5)C(=O)[C@H]3N(CCCCCCO)C(=O)[C@@H]4C12 (stereo not given in full) | 1.79 | 0.124 | -0.29 | -1.74 | -0.179 | -0.943 | 1.74 | -0.159 | -0.0279 | -1.47 (inactive)
13 | CCCC#C[Si](O[C@H](CC)c1cn([C@H](CO)Cc2ccccc2)nn1)(C(C)C)C(C)C | 0.236 | 0.842 | 0.249 | 0.892 | 0.963 | 0.344 | 0.175 | 0.41 | 0.0686 | -0.453 (inactive)
14 | COC(=O)c1c(CC[C@@H](CO)NC(=O)N[C@@H](C)Cn2cc(C3(O)CCCCC3)nn2)oc(C(C)=O)c1C(=O)OC | 2.77 | 1.12 | -0.262 | 0.747 | 1.22 | 1.29 | -1 | 1.66 | 0.696 | 0.599 (inactive)
15 | CCOC(=O)C[C@H]1[C@H](OC(=O)Cc2ccc3c(c2)OCO3)[C@@H](NC(=O)c2ccc(-c3ccccc3)cc2)c2cc(OCCCO)ccc2N1C(=O)Cc1ccc(OC)cc1 | 0.0923 | 0.516 | 0.165 | 0.872 | 0.518 | 0.28 | 1.24 | 0.475 | 0.415 | -1.11 (inactive)
16 | C=CCN1C(=O)[C@@]2(O[C@@H](CCO)[C@H]([Si](C)(C)c3ccc(OC)cc3)[C@H]2C)c2cc(NC(=O)c3ccc(OC)cc3)ccc21 | 0.919 | 0.563 | -0.0376 | 0.259 | 1.38 | 1.2 | 2.81 | 0.763 | 0.458 | -1.26 (inactive)
17 | COc1cc2c(cc1OC)CN(C(=O)[C@@H]1[C@H]3C(=O)O[C@H](c4ccccc4)[C@H](c4ccccc4)N3[C@H](c3ccc(O)cc3)[C@@]13C(=O)Nc1ccc(C#CC4(O)CCCCCC4)cc13)CC2 | 2.4 | 1.25 | 0.592 | 0.924 | 1.14 | 1.35 | -0.373 | 0.999 | 0.137 | -0.798 (inactive)
18 | CN(C)C(=O)[C@]1(Cc2ccccc2CN=[N+]=[N-])N=C(c2ccc(OCCCO)cc2)O[C@@H]1c1ccccc1CN=[N+]=[N-] | 1.17 | 1.25 | 0.44 | 0.969 | 1.28 | 0.355 | 0.0653 | 1.06 | 1.09 | -0.554 (inactive)
19 | O=C1OCCC/C=C\[C@H]2OC34C=CCN(CCN5CCOCC5)C(=O)[C@H]3N(CCCO)C(=O)[C@@H]4C12 (stereo not given in full) | -0.851 | -0.786 | -0.253 | -1.16 | -0.803 | -0.506 | -0.278 | -0.483 | 0.023 | 0.266 (inactive)
20 | CC(C)(C)OC(=O)CC[C@]1(C(=O)O)N=C(c2ccc(OCCCO)cc2)O[C@H]1c1ccccc1N=[N+]=[N-] | 1.95 | 0.815 | 0.238 | 0.882 | 0.891 | 0.0606 | -0.974 | -0.811 | 0.963 | -10.5 (active)
21 | COCCOC(=O)N1C(=O)[C@@]2(c3cc(C#CC4=CCCCC4)ccc31)[C@H](C(N)=O)[C@H]1C(=O)O[C@H](c3ccccc3)[C@H](c3ccccc3)N1[C@@H]2c1ccc(OCCO)cc1 | 2.26 | 1.21 | 0.797 | 0.938 | 0.371 | 0.925 | -1.65 | 0.517 | 0.773 | -1.8 (inactive)
22 | COc1ccc(C(O)C2C=CC3C(=O)NC(=O)C3N2Nc2ccccn2)c2ccccc12 (stereo not given) | 0.516 | -0.609 | -0.106 | 0.0992 | 0.488 | 0.524 | -1.15 | -0.0665 | 0.788 | -1.46 (inactive)
23 | CN1C(=O)C2C=CC(C(O)c3cccs3)N(Nc3ccccc3)C2C1=O (stereo not given) | 0.803 | 1.16 | 0.251 | 0.024 | 0.492 | -0.294 | 0.0177 | 0.249 | 0.508 | -0.0014 (inactive)
24 | COc1ccc(C(=O)O[C@H]2CC[C@]3(C)C4=C(CCC3C2(C)C)[C@]2(C)CC[C@H]([C@H](C)CCCC(C)C)[C@@]2(C)CC4)cc1 (stereo not given in full) | 0.541 | 0.607 | -0.0307 | 0.206 | 0.625 | 0.483 | 1.41 | 0.493 | 0.103 | -0.384 (inactive)
25 | CC(C)C[C@@H]1NC(=O)[C@H]2C[C@@H](C(=O)NCCCCCCN(C)C)[C@@H](c3ccc(O)cc3)N2C1=O | 2.44 | 0.977 | 0.34 | 0.357 | 1.35 | 1.29 | -0.0361 | 1.19 | 0.115 | -0.263 (inactive)
26 | COCCOC(=O)N1C(=O)[C@@]2(c3cc(C#Cc4ccc(OC)cc4)ccc31)[C@H](C(N)=O)[C@H]1C(=O)O[C@H](c3ccccc3)[C@H](c3ccccc3)N1[C@@H]2c1ccccc1OCCO | 2.24 | 1.21 | 0.861 | 1 | 1.3 | 1.42 | -1.47 | 1.58 | 0.901 | 0.0449 (inactive)
27 | COc1ccc(C(O)C2C=CC3C(=O)N(C)C(=O)C3N2N2CCCCC2)c2ccccc12 (stereo not given) | 1.4 | 1.26 | 0.921 | 1 | 0.829 | -0.372 | -0.364 | 0.174 | 1.27 | -0.129 (inactive)
28 | CN(C)CCCC[C@@H]1NC(=O)[C@H]2C[C@@H](C(=O)NCCCCCNC(=O)CS)[C@@H](c3cccc(OCCO)c3)N2C1=O | 1.32 | 0.866 | 0.688 | 0.44 | 1.41 | 1.69 | 0.446 | 1 | -0.0708 | -0.804 (inactive)
